Source: PubChem BioAssay (several laboratories)
CHO-K1 Ca antag: M1 antagonist counterscreen hit in parental CHO-K1 cells | ATP-induced calcium, Fluo-8 fluorescence | inhibition, % at 3 µM | 360,000 compounds, 0.6% hits | AID 602250;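 active = inhibition above a per-plate cutoff, the plate's mean sample inhibition plus 3 SD, cut at about 24% in these data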
NTR1 ag: NTR1 (human) agonism; P30989; 330,000 compounds, 0.17% hits; NTR1-U2OS beta-arrestin-GFP spot imaging, agonist mode; activation, % at 20 µM;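 active = activation at or above 40% of the spot to cytoplasm intensity ratio, with at least 20 cells analyzed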
Target sequence (P30989 whole entry, looked up): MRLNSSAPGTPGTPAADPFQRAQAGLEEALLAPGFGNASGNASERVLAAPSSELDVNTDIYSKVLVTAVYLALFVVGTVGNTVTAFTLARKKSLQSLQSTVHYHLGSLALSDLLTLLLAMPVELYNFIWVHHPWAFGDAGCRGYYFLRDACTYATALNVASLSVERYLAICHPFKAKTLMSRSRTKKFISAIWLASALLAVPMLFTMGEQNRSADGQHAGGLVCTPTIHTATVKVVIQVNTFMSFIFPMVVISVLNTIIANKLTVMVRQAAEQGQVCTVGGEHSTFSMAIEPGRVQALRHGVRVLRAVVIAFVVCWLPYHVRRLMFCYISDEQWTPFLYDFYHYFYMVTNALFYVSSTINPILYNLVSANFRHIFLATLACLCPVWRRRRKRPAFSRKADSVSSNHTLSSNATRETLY
ANO1 block: mouse TMEM16A channel inhibition, primary screen. Q8BHY3. HEK293 TMEM16A/YFP iodide influx fluorescence, ionomycin. normalized B-score (activity score, 25-100; higher = stronger inhibition) at 10 µM. 310,000 compounds, 1.2% hits;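 active = ratio plate-corrected score three or more library SD toward inhibition, starting fluorescence score within five deviations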;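 also: score derived from kinetic fluorescence span divided by baseline fluorescence per well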
CHO-K1 Ca ag: nonselective activator or artifact in parental CHO-K1 cells | Fluo-8 calcium fluorescence; scaled to maximal ATP response, vehicle zero | activation, % at 3 µM | 360,000 compounds, 0.48% hits | AID 602248; in the data active = activation above about 15%;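 also: untransfected CHO-K1 host cells lacking M1 receptor as counterscreen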
ANO1 activ: mouse TMEM16A channel activation, primary screen. Q8BHY3. HEK293 TMEM16A/YFP-H148Q/I152L, iodide quench fluorescence; hits give low values. B-score at 10 µM. 340,000 compounds, 0.3% hits. AID 623877;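 active = fluorescence-ratio B-score plate-corrected deviation score at least 3 library SD below zero, with starting fluorescence score within 5 deviations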;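 also: channel opened by trigger with iodide after compound preincubation; score built on the fluorescence ratio of max minus min over baseline; more negative score means more quench and so TMEM16A activation or potentiation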
M1 PAM parental: M1 PAM counterscreen hit in parental CHO-K1 cells. ATP EC20, Fluo-8 calcium fluorescence; 0% at ATP EC20, 100% at ATP max. activation, % at 3 µM. 360,000 compounds, 0.02% hits. AID 602247;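 active = activation above the run cutoff, the mean activation of all test compounds plus 3 SD, cut at about 40% in these data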;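 also: peak over basal fluorescence ratio in a 140 s read after ATP addition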
Numbers stand for hits; i = inactive; nt = no result given. Rows were chosen to be rich in hits. Some 2.2% of all compounds tested hit in one or more screens of this group.

SMILES | CHO-K1 Ca antag | NTR1 ag | ANO1 block | CHO-K1 Ca ag | ANO1 activ | M1 PAM parental
COc1cc(NC(=O)COc2cccc3c2OC(C)(C)C3)cc(OC)c1OC | i | i | nt | 18.3 | nt | i
COc1cccc(-c2cnc3c(NC(C)=O)cc(-c4cccc(C(=O)NCCN(C)C)c4)cn23)c1 | i | nt | nt | i | nt | i
Cc1ccc(-c2nnn(CC(=O)N(CC(=O)NC3CCCCC3)c3cccc(F)c3)n2)o1 | i | i | nt | 20.4 | i | i
O=C(NCC1COc2ccccc2O1)C1CCCN(S(=O)(=O)c2cccc3cccnc23)C1 (stereo unspecified) | 25 | i | i | i | i | i
CCOC(=O)C1=CCN(S(=O)(=O)c2ccccc2F)C1c1ccc(F)cc1 (stereo unspecified) | i | nt | nt | i | nt | i
COc1ccc(NC(=O)c2cccc(S(=O)(=O)Nc3ccc(Br)cc3)c2)cn1 | i | i | 25 | 15.9 | i | i
Cc1cc(=O)[nH]c(SCC(=O)Nc2ccc(Br)cc2)c1C#N | i | i | 100 | i | i | i
O=c1c2[nH]c3ccccc3c2ncn1CCC1=CCCCC1 | i | i | i | i | i | i
COCc1nc2ccccc2n1CCc1ccccc1 | 26.4 | i | i | i | i | i
COc1cccc(-c2cc(CNC(=O)[C@H]3O[C@@H](n4ccc(=O)[nH]c4=O)[C@H](O)[C@@H]3O)no2)c1 | i | nt | nt | i | nt | i
CCCN1C=CC(=CC=C(C#N)C#N)C=C1 | 24 | i | i | i | -6.5 | i
Cc1ccc(NC2CCCN(C(=O)C3CCCC3)C2)cc1C (stereo unspecified) | i | i | i | i | i | i
CCOc1cc(CNCCO)cc(Br)c1OCc1ccc(Cl)cc1Cl | i | i | 100 | i | i | i
COCCCNc1ccn2nc(-c3ccc(Cl)cc3)cc2n1 | 24.1 | nt | nt | i | nt | i
C[C@@H]1CC=C[C@H]2[C@H]1C(=O)N(Cc1ccccc1)[C@H]2c1ccc(C(F)(F)F)cc1 | i | i | 100 | i | i | i
CCOC(=O)[C@]12CCC=C1N(Cc1ccc3c(c1)OCO3)C(=O)[C@H](CC(=O)NCC13CC4CC(CC(C4)C1)C3)C2 | i | nt | nt | i | nt | i
Cc1ccc(C)c(N2CCN(C(=O)CCc3nc(-c4cccc(Cl)c4)no3)CC2)c1 | i | i | nt | i | nt | i
Cc1ccc(OCCN2CCN(c3ncnc4sc(C)c(C)c34)CC2)cc1 | i | i | i | i | i | i
COc1ccccc1Oc1ccc2c(c1)C(=O)N(c1ccc(C)cc1)C2=O | i | i | i | i | -6.14 | i
COc1ccccc1N1CCN(C(=O)C2=CC=CN3CCS(=O)(=O)N=C23)CC1 | i | i | nt | i | i | i
CNC(=O)c1cc(NC(=O)N(CCC#N)CCN(C(=O)NC(Cc2ccccc2)C(=O)NC(CC(C)C)C(=O)NC)c2ccccc2)ccc1OC (stereo unspecified) | i | nt | nt | i | i | i
CC(C)C[C@H](NC(=O)[C@H](Cc1ccccc1)n1c(=O)[nH]c2ccccc2c1=O)C(=O)N1CCC(C(=O)O)CC1 | i | i | i | i | -13.4 | i
O=C(CC[C@H]1O[C@@H](n2cnc3c(NC(=O)c4ccccc4)ncnc32)[C@H](O)[C@@H]1O)NCCCN1CCCC1=O | i | nt | nt | i | nt | i
COc1ccc(N(C)S(=O)(=O)c2cccc(C(=O)NCC3CCCCC3)c2)cc1 | i | nt | nt | i | -36.9 | i
OCCNc1nc(-c2ccccc2)nc2ccccc12 | i | i | i | i | i | i
SMILES | CHO-K1 Ca antag | NTR1 ag | ANO1 block | CHO-K1 Ca ag | ANO1 activ | M1 PAM parental
Nc1nc(Sc2ccc([N+](=O)[O-])c3nonc23)c2[nH]cnc2n1 | i | nt | nt | i | -6.05 | i
CCOC(=O)c1c(CC(C)C)csc1NC(=O)C(C)C | i | i | 25 | i | i | i
O=C(COC(=O)c1ccccn1)NCc1ccc(Cl)cc1Cl | i | i | nt | i | i | i
CCN1/C(=C\C=C(C(C)=O)C(C)=O)Sc2ccccc21 | i | i | i | 17 | -5.6 | i
Nc1nc(-c2ccccc2)c(CCCOc2ccc(NC(=O)CBr)cc2)c(=O)[nH]1 | i | nt | nt | i | i | i
CC(O)(c1cccnc1)c1nc(/C=C/c2ccccc2)cs1 (stereo unspecified) | i | nt | nt | i | nt | i
COc1ccccc1NC(=O)c1cc(OC)c(OC)cc1[N+](=O)[O-] | i | i | i | 16.2 | i | i
COc1ccc(/C=C/C(=O)N/C(=C\c2ccco2)C(=O)NCCc2nc3ccccc3[nH]2)cc1 | 25.4 | i | i | i | i | i
CCOC(=O)c1csc(NC(=O)c2ccc(S(=O)(=O)N(CC)CC)cc2)n1 | i | i | i | 15 | i | i
Cc1ccc(N2CCN(C(=S)Nc3ccccc3)CC2)cc1 | i | i | i | 22.2 | i | i
S=C(NCc1ccco1)Nc1ccc(Cl)c(Cl)c1 | i | i | 25 | i | i | i
O=C(Nc1ccc(NS(=O)(=O)c2ccccc2)cc1)c1ccc(Cl)cc1 | i | i | i | i | i | i
O=C(Nc1cccc(S(=O)(=O)Nc2ccc(Cl)cc2)c1)c1ccc(Cl)nc1 | 28.3 | i | i | i | i | i
CCN1C(Nc2ccccc2)=NC[C@@H]1Cc1ccccc1 | i | i | i | i | i | i
CNc1nc2cc([N+](=O)[O-])c([N+](=O)[O-])cc2nc1NC | 39.3 | nt | i | 17.5 | i | i
CC(=O)c1ccc(S(=O)(=O)NCCC(=O)OCC(=O)N(Cc2ccccc2)C(C)(C)C)cc1 | i | i | nt | i | i | i
CCc1ccc(/C=C2/SC(=S)N(CCCC(=O)Nc3ccccc3C(=O)O)C2=O)cc1 | i | i | 100 | i | i | i
Cc1ccc(OCCNC(=O)[C@H]2O[C@@H](n3cnc4c(N)ncnc43)[C@H](O)[C@@H]2O)cc1C | i | nt | nt | i | nt | i
Cc1cc(C(O)c2ncc(-c3ccccc3)[nH]2)ccc1F (stereo unspecified) | i | nt | nt | i | nt | i
COc1ccc(-c2nc(N3CCCCCC3)sc2C(=O)c2ccccc2)cc1 | 52.2 | i | i | i | i | i
O=C(Nc1ccc(-c2nc3cccnc3s2)cc1)c1ccc(Cl)nc1 | i | i | i | 20.8 | i | i
CC(C)C(c1nnnn1Cc1ccccc1)N(Cc1ccco1)Cc1cccs1 (stereo unspecified) | i | i | i | i | -13.8 | i
Cc1c(NC(=O)c2cc(S(=O)(=O)N3CCCCC3)ccc2Cl)c(=O)n(-c2ccccc2)n1C | i | i | nt | i | i | i
CCN(C)C1CN(Cc2cn(Cc3cccc(Cl)c3)nn2)S(=O)(=O)C1 (stereo unspecified) | i | nt | nt | i | nt | i
CSc1nc(=O)[nH]nc1Sc1ccccc1 | i | nt | nt | i | nt | i
CCOC(=O)c1ccc(NC(=O)CCc2nc(-c3ccccc3)no2)cc1 | i | i | i | i | i | i
CCCNC1=C(C)C(=O)CC1 | 24 | i | i | i | i | i
NS(=O)(=O)c1ccc(CCNCc2ccccc2OCc2ccc(F)cc2)cc1 | i | i | i | i | i | i
